# This is a sample that favours compounds with a hit; in the whole collection about 2.4% have one here.
# TMEM16A act: TMEM16A chloride channel activators or potentiators, primary screen, cell-based, HTS; B-score at 10 µM; HEK293 TMEM16A/YFP-H148Q/I152L, iodide quench fluorescence; hits give low values; Anoctamin-1 (Mus musculus), Q8BHY3; hit rate 0.3% among 340,000; AID 623877, 2012;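 active = fluorescence-ratio B-score plate-corrected deviation score at least 3 library SD below zero, with starting fluorescence score within 5 deviations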;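 note: channel opened by trigger with iodide after compound preincubation; score built on the fluorescence ratio of max minus min over baseline; more negative score means more quench and so TMEM16A activation or potentiation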
# Target sequence (Q8BHY3 whole entry, looked up): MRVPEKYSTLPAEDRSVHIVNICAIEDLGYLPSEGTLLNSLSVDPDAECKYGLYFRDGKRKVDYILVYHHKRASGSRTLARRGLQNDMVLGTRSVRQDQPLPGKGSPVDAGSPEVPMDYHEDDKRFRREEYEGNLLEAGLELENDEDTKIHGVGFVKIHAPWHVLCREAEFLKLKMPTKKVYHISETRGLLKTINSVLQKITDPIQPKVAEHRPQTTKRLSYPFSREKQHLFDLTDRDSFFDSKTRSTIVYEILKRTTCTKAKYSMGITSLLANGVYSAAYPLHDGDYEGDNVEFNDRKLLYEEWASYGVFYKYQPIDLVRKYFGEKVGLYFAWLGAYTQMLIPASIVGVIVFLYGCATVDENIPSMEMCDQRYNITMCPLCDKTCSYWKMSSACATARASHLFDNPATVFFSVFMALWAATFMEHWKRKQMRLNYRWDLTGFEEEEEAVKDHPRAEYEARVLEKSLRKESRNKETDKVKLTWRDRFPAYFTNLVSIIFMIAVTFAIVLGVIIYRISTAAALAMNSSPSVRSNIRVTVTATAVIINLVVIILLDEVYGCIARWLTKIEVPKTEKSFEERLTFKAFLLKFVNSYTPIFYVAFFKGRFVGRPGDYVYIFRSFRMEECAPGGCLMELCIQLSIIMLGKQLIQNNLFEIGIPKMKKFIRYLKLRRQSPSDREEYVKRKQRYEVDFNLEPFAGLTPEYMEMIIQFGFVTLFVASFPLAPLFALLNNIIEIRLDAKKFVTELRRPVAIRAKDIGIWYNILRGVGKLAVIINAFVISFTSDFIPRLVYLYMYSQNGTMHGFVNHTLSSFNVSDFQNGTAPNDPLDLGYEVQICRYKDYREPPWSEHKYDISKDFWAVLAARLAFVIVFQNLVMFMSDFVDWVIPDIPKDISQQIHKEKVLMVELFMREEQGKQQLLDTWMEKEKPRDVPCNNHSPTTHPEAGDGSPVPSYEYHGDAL
# TMEM16A inh: TMEM16A chloride channel inhibitors, primary screen, cell-based, HTS | AID 588511, 2011 | normalized B-score (activity score, 25-100; higher = stronger inhibition) at 10 µM | hit rate 1.2% among 310,000 | Anoctamin-1 (Mus musculus), Q8BHY3 | HEK293 TMEM16A/YFP iodide influx fluorescence, ionomycin;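 active = ratio plate-corrected score three or more library SD toward inhibition, starting fluorescence score within five deviations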;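 note: score derived from kinetic fluorescence span divided by baseline fluorescence per well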
# CHT block: inhibitors of human choline transporter CHT; CHT-expressing cells, membrane potential dye, choline response; hits give low values; B-score at 10 µM; hit rate 0.86% among 310,000; AID 488975, 2010;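 active = B-score over 3 SD under the library average, and starting fluorescence ratio not unusually high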;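 note: choline stimulus applied at its EC90 after an EC20 pre-addition; B-score computed on integrated fluorescence ratio after choline addition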
# CHT PAM: CHT positive allosteric modulators, primary screen, cell-based, membrane potential dye, choline EC20; B-score at 10 µM; CHT-expressing cells; hits give high values; LV-AA mutant CHT in HEK293 cells; hit rate 0.49% among 310,000;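 active = initial fluorescence not abnormally high and integrated response B-score, plate-corrected, over 3 SD above library mean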
# CHT block conf: CHT inhibitors, confirmation, cell-based, membrane potential dye, duplicate; shares compounds with CHT block; CHT-expressing cells, choline membrane potential dye; LV-to-AA substituted CHT, HEK293 cells; CHT activity remaining % of control (hits give low values), % at 10 µM; hit rate 70% among 2,400;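 active = choline transporter activity left, mean of duplicates at 10 µM, below buffer-only control mean minus 3 SD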;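 note: depolarization triggered by choline at its EC90 following an EC20 pre-addition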
# HEK293 CHT ctr: membrane potential effects in parental HEK293, counter-screen for CHT inhibitor project, cell-based, membrane potential dye; shares compounds with CHT block; choline response; active = decrease or increase beyond buffer ±3SD; membrane potential ratio readout (active if shifted either direction beyond buffer ±3SD; no single direction) at 10 µM; hit rate 4% among 2,400;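 note: parental cells lack the transporter so any hit is non-specific; ratio is peak minus trough fluorescence over baseline after EC90 choline challenge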
# A number is an active result; – = inactive; · = no result given.
SMILES,TMEM16A act,TMEM16A inh,CHT block,CHT PAM,CHT block conf,HEK293 CHT ctr
NCCCn1c(C(=O)c2ccc(Cl)cc2)c2ccc(C(F)(F)F)cc2[n+]1[O-],–,–,-5.1,–,31%,2.2
O=C(CC1Nc2cccc3cccc(c23)NC1=O)Nc1ccc(F)cc1 (stereo not given),–,–,-5.1,–,–,–
CCCCN(CC)CCCNC(=O)c1cn(C)c2ccc(S(=O)(=O)N(C)C3CCCCC3)cc2c1=O,–,–,–,–,·,·
CCOc1ccccc1N1CCN(C(=O)C(F)(F)F)CC1,–,–,-6.2,–,–,–
Cc1c(CN(C)C(=O)CSc2nc(-c3ccco3)cc(C(F)(F)F)n2)cnn1C,–,–,-7,–,69%,-8.6
Cc1ccc(-c2nnc(N3CCCCC3)c3ccccc23)cc1S(=O)(=O)N1CCN(C)CC1,–,–,-7.3,–,42%,–
Cc1cc(C)n2nc(CNS(=O)(=O)c3ccc(C)c(C)c3)nc2n1,–,–,-6.9,–,–,–
CC(C)(C)c1ccccc1OCC(=O)NCCCn1ccnc1,–,–,–,–,·,·
Cc1cc(C(=O)COc2cccnc2[N+](=O)[O-])c(C)n1Cc1cccs1,–,–,–,–,·,·
COc1cccc(N=Nc2c(N)[nH]n3c(=O)cc(-c4ccccc4)nc23)c1,–,–,–,–,·,·
COc1ccc(C(=O)OCc2c(F)cccc2Cl)cc1S(=O)(=O)N1CCOCC1,–,·,·,·,·,·
Nc1ncnc2c1ncn2C1OC(CO)C(O)C1O (stereo not given),–,–,-10,–,37%,–
CCCCCCCCC[n+]1cccc2c3ccccc3ccc21,–,100,-6.8,–,59%,–
O=C1CC(c2ccco2)CC(O)=C1C=Nc1cc(Cl)ccc1O (stereo not given),–,–,–,–,·,·
S=C(Nc1ccc(Cc2ccncc2)cc1)Nc1cccc(Cl)c1,–,–,-6.6,–,–,–
Cc1ccc(C#CC[N+]2(C)CCCCC2)cc1,–,–,-6,–,43%,–
CC(=O)C1=C(C)Nc2ncnn2C1c1ccccc1 (stereo not given),–,–,–,–,·,·
COc1cccc(/C=C2\SC(=S)N(NC(=O)c3ccncc3)C2=O)c1,–,–,-8.7,–,5.2%,–
CC1(C)c2cc(Cl)ccc2-n2c1cc(O)c(-c1ccccc1)c2=O,–,–,-6,–,44%,–
COc1cccc(N2CCN(C(=O)CC(C)(C)CC3=NS(=O)(=O)c4ccccc4N3)CC2)c1,–,–,-5.5,–,–,–
Cc1ccc(NC(=O)CCN2C(=O)c3cccc([N+](=O)[O-])c3C2=O)c(Br)c1,–,–,–,–,·,·
Cc1nnc(SCC(=O)NCc2ccco2)n1-c1ccccc1,–,–,–,–,·,·
COc1ccc(-c2csc(N)n2)cc1,–,–,–,–,·,·
Cc1ccc(S(=O)(=O)N2CCN(C(=O)CSc3nccn3C)CC2)cc1,–,–,–,–,·,·
O=C(COc1cccc2c1CCN(Cc1ccc(Br)cc1)C2=O)NCc1ccco1,–,–,–,–,·,·
SMILES,TMEM16A act,TMEM16A inh,CHT block,CHT PAM,CHT block conf,HEK293 CHT ctr
Cc1ccc(-c2cc(C(F)(F)F)n3ncc(C(=O)O)c3n2)cc1,–,·,·,·,·,·
CN(CC(=O)Nc1cccc(F)c1)C(=O)Cc1n[nH]c(=O)c2ccccc12,–,–,–,–,·,·
CN1CCN(c2ccc(Cl)cc2NC(=O)c2ccc(=O)n(C)n2)CC1,–,–,-5.6,–,56%,5.3
COc1ccccc1Oc1ccc2c(c1)C(=O)N(c1ccccc1)C2=O,–,–,–,–,·,·
O=C(CCc1ccc(S(=O)(=O)N2CCOCC2)cc1)N1CCc2ccccc2C1,–,–,-5.8,–,66%,–
CCCN1CCN(C(=O)CCn2c(=O)c3cccn3c3cccnc32)CC1,–,–,–,–,·,·
O=C(NCc1ccccc1)Nc1cccn(Cc2ccccc2Cl)c1=O,–,–,–,–,·,·
CCCCNC(=O)C1(NC(=O)Nc2ccc(C)cc2)CCCCC1,–,–,–,–,·,·
COc1cc(CC(=O)N(C)CC(=O)Nc2cc(C)ccc2C)cc(OC)c1OC,–,–,–,–,·,·
C[C@@H](N)C(=O)NC[C@H]1CC[C@H](C(=O)N[C@@H](Cc2ccccc2)C(=O)O)CC1,–,–,–,–,·,·
CCOC(=O)C1(Cc2ccc(OC)cc2)CCN(C(=O)c2cncs2)CC1,–,–,-7.1,–,–,–
Cc1c(C)n(Cc2ccccc2)c2ccc(C(=O)OCCN(C)C)cc12,–,–,–,–,·,·
CCOC(=O)c1c(C)c(C(=O)N2CCc3ccccc3C2)c(C)n1CC,–,–,-5.8,–,39%,–
O=C(OCCCOc1ccc(F)cc1)c1ccc(O)cc1O,–,–,-6,–,49%,–
O=C(NC1CCCCC1)N1CCN(c2ccc(Cl)cc2)CC1,–,–,-5.8,–,–,–
Cc1ccc2[nH]c3c(c2c1)CN(C(=O)CN1CCN(Cc2ccc4c(c2)OCO4)CC1)CC3,–,–,-5.6,–,38%,–
CCOC(=O)c1[nH]c2ccc(OC)cc2c1NC(C)=O,·,–,–,–,·,·
CCOP(=O)(OCC)C(NC(=O)Nc1c(C)cc(C)cc1C)c1ccccc1 (stereo not given),–,–,-6,–,–,–
COc1ccc(CCC(=O)N2c3ccccc3CC2C)cc1 (stereo not given),–,–,-5.4,–,–,–
O=S(=O)(NCC1CCCO1)c1ccc(Oc2ccccc2)cc1 (stereo not given),–,–,-5.6,–,–,–
Cc1cc(=O)[nH]c(SCC(=O)c2ccc(C)c(C)c2)n1,–,–,-7.3,–,64%,–
O=C(c1ccc(S(=O)(=O)N2CCCCCC2)cc1)N1CCCC(C(F)(F)F)C1 (stereo not given),–,–,–,–,·,·
Cc1nc([N+](=O)[O-])c(Br)n1Cc1ccccc1,–,–,-10,–,61%,–
C=CCNc1ncnc2c1ncn2C1OC(CO)C(O)C1O (stereo not given),–,–,-6,–,41%,–
Nc1ncnc2c1ncn2C1OC(C(=O)NC2CC2)C(O)C1O (stereo not given),–,–,-5.1,–,44%,–
COc1ccc(C2(C(=O)Nc3ccc(S(=O)(=O)Nc4nc(C)cc(C)n4)cc3)CCCC2)cc1OC,–,–,-7.7,–,29%,–
Cc1ccc(-n2c(C)cc(C(=O)COC(=O)C3=NNC(=O)CC3)c2C)cc1,–,–,-6.5,–,18%,-12

# Source: PubChem (Johns Hopkins Ion Channel Center)
